In PubChem BioAssay (NCI):
About 83,000 compounds went through this panel and 20% of them were active in at least one assay; those are over-represented in the sample as a whole.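 Treatment: one concentration, 48 hours, 96-well format. Scoring: percent growth, with anything below 10 considered active.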 The source made the active and inactive calls.

Assays:
Test in all cases: NCI-60 one-dose screen, 48 h (100 = growth as untreated, 0 = no growth, -100 = all killed)
Details in all cases: 10 µM unless noted
[1] = test system: RPMI-8226 leukemia
[2] = test system: OVCAR-8 ovarian
[3] = test system: OVCAR-5 ovarian
[4] = test system: OVCAR-4 ovarian
[5] = test system: SK-OV-3 ovarian
[6] = test system: OVCAR-3 ovarian
[7] = test system: HS 578T breast
[8] = test system: NCI/ADR-RES ovarian
[9] = test system: T-47D breast
[10] = test system: BT-549 breast
[11] = test system: MDA-MB-435 melanoma
[12] = test system: SW-620 colon
[13] = test system: MCF7 breast
[14] = test system: HCT-116 colon
[15] = test system: HCC-2998 colon
[16] = test system: KM12 colon
[17] = test system: IGROV1 ovarian

Measured: growth

COc1ccc(-c2nc3sccn3c2-c2cc(-c3cc(OC)c(OC)c(OC)c3)on2)cc1
inactive: [1] 41.5% | [2] 94.6% | [3] 124% | [4] 84.4% | [5] 92.2% | [6] 76% | [7] 92.5% | [8] 87.5% | [9] 51.9% | [10] 98.6% | [11] 102% | [12] 105% | [13] 88.5% | [14] 85.5% | [15] 98.2% | [16] 90.5%

O=C(Nc1cccc2c(O)c(N=Nc3ccc(S(=O)(=O)Nc4nccs4)cc3)cc(N=Nc3ccc(S(=O)(=O)Nc4nccs4)cc3)c12)C(Cl)Cl
active: [1] -10.9%
inactive: [2] 59.1% | [3] 112% | [4] 90.3% | [5] 107% | [6] 35.9% | [7] 56.4% | [8] 101% | [9] 88.3% | [11] 106% | [12] 42% | [13] 57.8% | [14] 71.8% | [15] 107% | [16] 59%

O=[N+]([O-])c1ccc(N2c3ccncc3Sc3ccncc32)cc1
inactive: [1] 93.5% | [2] 87% | [3] 118% | [4] 109% | [5] 116% | [6] 94.2% | [7] 104% | [8] 106% | [9] 97.4% | [11] 112% | [12] 103% | [13] 101% | [15] 110% | [16] 93.5%

O=S(=O)(Nc1cccc(Cl)c1)c1ccc(-c2cnc(C3CC3)o2)cc1
active: [6] -9.95% | [11] -21.5%
inactive: [1] 17.8% | [2] 33.5% | [3] 37.2% | [4] 41.7% | [5] 34.3% | [17] 26.4% | [8] 18.9% | [9] 25% | [12] 11.3% | [13] 14.2% | [14] 15.3% | [15] 46.3% | [16] 20.8%

Clc1ccc(-c2c3ccc(=[N+]4CCCCC4)cc-3oc3cc(N4CCCCC4)ccc23)cc1
active: [1] -41.9% | [2] -50.6% | [3] -90.3% | [4] -82.5% | [5] -95.8% | [17] -77% | [6] -98.3% | [8] -65.7% | [9] -75.3% | [10] -93.5% | [11] -59.9% | [12] -83.8% | [13] -73.9% | [14] -97.3% | [15] -95.6% | [16] -86.9%

CCCCCCCCCCCC(c1ccccc1)[N+](C)(C)C (stereo not drawn)
inactive: [2] 19.3% | [3] 17.3% | [5] 10.3% | [6] 18.6% | [8] 91.7% | [12] 41.9% | [13] 16.1%
active: [1] -16.1% | [4] 9.74% | [17] -60.8% | [9] 2.28% | [10] -36.3% | [11] 8.21% | [14] 9.83% | [16] -20.7%

COc1cc(N2C(=O)c3nccnc3C2=O)cc(OC)c1OC
inactive: [1] 97.6% | [2] 104% | [3] 109% | [4] 105% | [5] 103% | [17] 98.2% | [6] 120% | [8] 104% | [9] 96.9% | [10] 95.2% | [11] 107% | [12] 104% | [13] 95.7% | [16] 110%

CCCCCCCCCCCCCCCCCC1=NCCN1CCOC1=C(Cl)C(=O)c2ccccc2C1=O
inactive: [1] 33.1% | [2] 75% | [3] 115% | [5] 99.9% | [17] 67% | [6] 23.4% | [8] 81.7% | [9] 12.6% | [10] 68% | [11] 95.5% | [13] 65.6% | [14] 43.6% | [15] 100% | [16] 51%
active: [4] -5.67% | [12] 7.23%

Cc1ccc(S(=O)(=O)Oc2cc(OS(=O)(=O)c3ccc(C)cc3)cc(OS(=O)(=O)c3ccc(C)cc3)c2)cc1
inactive: [1] 88.6% | [2] 107% | [3] 105% | [4] 93.2% | [5] 101% | [6] 96.3% | [7] 95.8% | [8] 95.6% | [9] 97.8% | [10] 118% | [11] 96.2% | [12] 92.2% | [13] 104% | [14] 103% | [15] 139% | [16] 123%

CCCc1cc2c(=O)c(C(=O)OC)c[nH]c2cc1N(CC)CC
inactive: [1] 82.5% | [2] 102% | [3] 88.8% | [4] 101% | [5] 100% | [6] 95.3% | [7] 123% | [8] 99% | [9] 94.4% | [10] 93.5% | [11] 109% | [12] 114% | [13] 80.2% | [14] 96.3% | [15] 104% | [16] 105%

CNC(=O)CCN1CCN(CC/C=C2\c3ccccc3Sc3ccc(Cl)cc32)CC1
inactive: [1] 70.1% | [2] 88.5% | [3] 96.3% | [4] 105% | [5] 122% | [6] 57.8% | [8] 98.3% | [9] 85% | [10] 91.5% | [11] 72.3% | [12] 86.9% | [13] 73.2% | [14] 68.8% | [15] 83.6% | [16] 62.3%
